This is an account of results in PubChem BioAssay AID720540 (National Center for Advancing Translational Sciences (NCATS), 2013).

Out of some 1,300 compounds screened, about 460 (35%) were called active. Inconclusive results (about 39%) are left out. The call rests on the fitted dose curve; in most records, active means well fitted inhibition curve with a large enough effect; inconclusive means small, poorly fitted or top-dose-only effect; inactive means flat fitted curve, though single readings scatter. Some of the results follow.
Potency means the concentration at half of the fitted maximal effect.

Protein phosphatase EYA2 (Homo sapiens), sequence (O00167 whole entry, looked up): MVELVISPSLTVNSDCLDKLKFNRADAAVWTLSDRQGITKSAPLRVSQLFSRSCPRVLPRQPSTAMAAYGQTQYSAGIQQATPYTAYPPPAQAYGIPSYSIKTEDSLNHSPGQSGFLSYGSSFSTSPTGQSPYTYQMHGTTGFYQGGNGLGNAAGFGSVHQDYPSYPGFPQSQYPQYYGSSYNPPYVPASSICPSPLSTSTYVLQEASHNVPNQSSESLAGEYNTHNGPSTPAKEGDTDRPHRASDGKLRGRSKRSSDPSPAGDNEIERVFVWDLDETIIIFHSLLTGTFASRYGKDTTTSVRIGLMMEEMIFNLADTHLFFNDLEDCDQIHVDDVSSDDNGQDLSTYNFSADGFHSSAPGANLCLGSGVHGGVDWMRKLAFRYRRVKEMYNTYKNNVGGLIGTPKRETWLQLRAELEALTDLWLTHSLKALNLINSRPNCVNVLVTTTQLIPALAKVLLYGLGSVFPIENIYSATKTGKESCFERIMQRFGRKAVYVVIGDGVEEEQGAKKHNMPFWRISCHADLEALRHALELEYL

This assay concerns the target Protein phosphatase EYA2 (Homo sapiens) (UniProt O00167). The assay can be described thus: qHTS for Inhibitors of the Phosphatase Activity of Eya2: Confirmatory Assay for Cherry-picked Compounds. Further: nearly all actives have a fitted effect of over 65% in size.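 On activity change, negative = inhibition: 0% = DMSO wells and -100% = EGTA control giving full inhibition.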 Conditions: purified EYA2 phosphatase activity, qHTS confirmation; series mostly up to 46.1 µM; activity change, negative = inhibition: at the top concentration. A digest of the protocol:
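Eya2 (0.2 uM working solution) preincubated 10 min at room temperature with compound in pH 7.5 HEPES buffer with MgCl2, BSA, DTT. OMFP added (50 uM working solution), 10 min more; fluorescence 485/525 nm, normalized to EGTA and DMSO.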
For `CCN(CC)CCNC(=O)c1ccc(N)cc1`, the “activity change, negative = inhibition” value was -4.89% (inactive).
Same read-out and setting: in the case of `O=C(NCc1ccco1)C1CC2CCC1C2` (stereo not given) it was -4.68% (inactive).
Same read-out and setting: in the case of `Cc1cccc(C#Cc2ccccc2)n1` it was 10.3% (inactive); in that of `COc1ccc(Cc2nc3c4c(ncn3n2)Oc2ccc3ccccc3c2C4c2ccc(OC)c(OC)c2)cc1` (stereo not given), -18.2% (inactive).
For `CCOc1ccc(NC(=O)COc2cccc3cccnc23)cc1S(=O)(=O)N1CCCC1`, the Potency is 19 µM (active).
For `COc1ccccc1-n1c(SCC(=O)Nc2cc(C)on2)nc2c(c1=O)SCC2`, the “activity change, negative = inhibition” value is -20.4% (inactive).
For the compound `O=C(N[C@@H]1CC[C@H](CCn2cc(-c3ccccn3)nn2)O[C@@H]1CO)c1ccncc1`, the Potency was 19 µM (active).
Take `Cc1ccc(-c2csc(NC(=O)c3ccccc3F)c2C(=O)O)cc1`: the Potency is 7.57 µM (active).
In the case of `CCOC(=O)c1sc(NC(=O)CSc2nc(O)c(Cc3ccccc3)c(=O)[nH]2)nc1C`, the Potency is 19 µM (active).
Same read-out and setting: next, `CN(C)c1ccc(C(=C2C=CC(=[N+](C)C)C=C2)c2ccc(N(C)C)cc2)cc1`: 6.01 µM (active).
Same read-out and setting: in the case of `CN(C)CCNc1ccc2ncn3c4ccc(O)cc4c(=O)c1c23` it was 3.38 µM (active).
As for `COc1ccc2c(c1)C=C/C2=C\c1ccc(N(C)C)cc1`, the Potency is 5.36 µM (active).
`Cc1nc2ncccn2c1-c1csc(Nc2ccccc2)n1`: the Potency is 3.38 µM (active).
On the same count and under the same terms, next, `Oc1c(C(Nc2nc3ccccc3s2)c2ccco2)ccc2cccnc12` (stereo not given): 9.53 µM (active).
Still for that read-out and setting: next, `Cc1ccccc1Nc1c(-c2ccccn2)nc2ccccn12`: 2.39 µM (active); `Oc1ccccc1C=NC1CCCCC1N=Cc1ccccc1O` (stereo not given): 19 µM (active).
Turning to `Cc1cc(C(=O)COC(=O)c2ccc(O)cc2)c(C)n1CCc1ccc(F)cc1`, the “activity change, negative = inhibition” value was -22.6% (inactive).
Consider `O=C(O)c1ccc(CSc2nc3ccccc3c(=O)n2-c2ccccc2)cc1`, for which the “activity change, negative = inhibition” value was -26.9% (inactive).
For the compound `Cc1ccc(NC(=S)N2CCc3[nH]c4ccccc4c3C2)cc1`, the “activity change, negative = inhibition” value was -30% (inactive).
For the compound `COc1ccc(N(CC(=O)N2CCCCC2)S(=O)(=O)c2c(C)nn(C)c2C)cc1`, the “activity change, negative = inhibition” value is -2.46% (inactive).
On the same count and under the same terms, next, `Oc1[nH]c2ccccc2c1N=Nc1nc2ccccc2s1`: -30% (inactive).
Consider `N#C/C(=C\c1ccc(OC(=O)c2ccccn2)cc1)C(N)=O`, for which the Potency is 16.9 µM (active).
On the same count and under the same terms, in the case of `Clc1cccc(-c2ccc(CNCc3ccccn3)o2)c1` it was 19 µM (active).
Consider `O=C1c2cccc(Sc3ccccc3)c2C(=O)c2c(Sc3ccccc3)cccc21`, for which the Potency was 3.38 µM (active).
For the compound `COC(=O)c1sc2cc(C(F)(F)F)cnc2c1-c1cccnc1`, the “activity change, negative = inhibition” value was -1.68% (inactive).
`Clc1ccc(-n2nnnc2-c2cnc3ccccc3c2-c2ccccc2)cc1`: the “activity change, negative = inhibition” value is -27.9% (inactive).
With `COC(=O)C(Sc1ccc(Cl)cc1)C1SC(=S)N(Cc2ccccc2)C1=O` (stereo not given), the “activity change, negative = inhibition” value was -27.9% (inactive).
Still for that read-out and setting: in the case of `CCn1c(C)cc(/C=C2/SC(=O)N(C(C)C(=O)OC)C2=O)c1C` (stereo not given) it was -22.8% (inactive).
Take `Cn1c(=O)c(N)c2c3c(c(Br)ccc31)C(=O)c1ccccc1-2`: the Potency is 6.01 µM (active).
`O=C(CSc1ccc(-c2ccccn2)nn1)N1CCCCC1`: the Potency was 7.57 µM (active).
Consider `CC1C(c2ccccc2)=Nn2c(=O)n(-c3ccccc3)c(=O)n21` (stereo not given), for which the “activity change, negative = inhibition” value was -2.7% (inactive).
As for `CCOC(=O)C1CCN(C2=C(NS(=O)(=O)c3ccc(Br)cc3)C(=O)c3ccccc3C2=O)CC1`, the Potency was 3.79 µM (active).
Same read-out and setting: next, `CC(C)N=c1cc2n(-c3ccc(Cl)cc3)c3ccccc3nc-2cc1Nc1ccc(Cl)cc1`: 1.9 µM (active).
Still for that read-out and setting: in the case of `CN1CCN(C(c2ccccn2)c2cc(Cl)c3cccnc3c2O)CC1` (stereo not given) it was 2.39 µM (active).
As for `O=C(O)c1ccc(-c2ccc(/C=c3/sc4nc5ccccc5n4c3=O)o2)cc1Cl`, the Potency was 5.36 µM (active).
The same measure, in the same setting: next, `O=C(O)c1ccc(Nc2nc(-c3ccccc3)nc3ccccc23)cc1`: 8.49 µM (active).
Still for that read-out and setting: in the case of `O=[N+]([O-])c1ccccc1Nc1nc(-c2cccnc2)cs1` it was 15.1 µM (active).
On to `COc1cc2c(cc1OC)-c1cc(Nc3ccccc3)nc(=O)n1CC2`, for which the Potency was 6.75 µM (active).
On the same count and under the same terms, in the case of `N#Cc1c(N)n(-c2ccc(C(=O)O)cc2)c2nc3ccccc3nc12` it was 16.9 µM (active).
As to `C[N+](C)(CCCCCI)c1ccc(/C=C/c2nc3ccccc3s2)cc1`, the Potency was 13.5 µM (active).
Turning to `C[C@](N)(Cc1ccc(O)c(O)c1)C(=O)O`, the “activity change, negative = inhibition” value was -6% (inactive).
Still for that read-out and setting: in the case of `CC(Oc1ccc(F)cc1)C(=O)Nc1cc(S(=O)(=O)N2CCCCC2)ccc1N1CCN(C)CC1` (stereo not given) it was -25.7% (inactive).
On to `O=C(CSc1nnc2c(n1)[nH]c1ccccc12)Nc1ccc(S(=O)(=O)Nc2ncccn2)cc1`, for which the Potency was 5.36 µM (active).
For the compound `CCOC(=O)C1=C(N)Oc2c(oc(CO)cc2=O)C1c1ccc(Cl)cc1` (stereo not given), the “activity change, negative = inhibition” value was -29.1% (inactive).
Consider `CCc1ccc(N=C2NC(=O)/C(=C/c3cc(OC)c(O)c(OC)c3)S2)cc1`, for which the Potency is 19 µM (active).
On the same count and under the same terms, in the case of `CN(C)c1ccc(Sc2ccc3nc(N)nc(N)c3c2)cc1` it was 6.75 µM (active).
For the compound `CCOC(=O)CN1C(=O)/C(=C2\SC(=S)N(NC(=O)c3cccnc3)C2=O)c2ccccc21`, the Potency is 19 µM (active).
As for `CCOc1ccc(Nc2nc(N)nc(CN(C)C3CCCCC3)n2)cc1`, the “activity change, negative = inhibition” value was -11.1% (inactive).
Regarding `COc1ccc(C(=O)OCC(=O)Nc2ccc(N3CCOCC3)cc2)cc1`, the “activity change, negative = inhibition” value is -5.25% (inactive).
For the compound `Cc1cnc2ccc(I)cc2c1/C=C/c1ccc(N(C)C)cc1`, the Potency is 7.57 µM (active).
In the case of `CCc1nc2ccc(C(=O)NCCCN(C)C)cn2c1N(C)Cc1ccc(OC)cc1`, the “activity change, negative = inhibition” value is -5.22% (inactive).
For `CN1C=C/C(=C\c2cc[n+](C)c3ccccc23)c2ccccc21`, the Potency is 16.9 µM (active).
Take `COc1cccc(N2CCN(c3ccc4nnc(CCC(=O)Nc5cccc(C(C)=O)c5)n4n3)CC2)c1`: the “activity change, negative = inhibition” value is -6.09% (inactive).
The same measure, in the same setting: next, `CCCc1ccc(C#N)c(SC2CC(=O)N(c3ccc(OC)cc3)C2=O)n1` (stereo not given): -24.4% (inactive).
Regarding `CC(C)c1cccc(-c2ccc3c(c2)S(=O)(=O)c2cccc(C(=O)O)c2C3=O)c1`, the Potency was 21.3 µM (active).
As to `O=C1C(N2CCOCC2)=Cc2cccc3cccc1c23`, the Potency is 19 µM (active).
Still for that read-out and setting: next, `O=C(Nc1ccc2nc(-c3ccco3)c(-c3ccco3)nc2c1)N1CCCC1`: 7.57 µM (active); `CC(=O)Oc1ccccc1C(=O)Oc1ccc(/C=N/n2cnnc2)cc1`: 16.9 µM (active); `CC(=O)Oc1cccc(C(=O)Nc2cccc(C(=O)Nc3ccccc3C(=O)O)c2)c1`: 15.1 µM (active).
Same read-out and setting: next, `COc1ccc(C(=O)Oc2ccc(=O)n(-c3ccccc3)n2)cc1`: 8.49 µM (active).
Consider `COc1ccc(NC(=O)c2ccc(COc3ccccc3)o2)c(OC)c1`, for which the “activity change, negative = inhibition” value is -18.8% (inactive).
Regarding `CC(=O)Nc1ccc(NC(=O)COc2ncnc3ccccc23)cc1`, the “activity change, negative = inhibition” value was -5.31% (inactive).
For `CC(C)CCNC(=O)c1onc(CSc2ccncc2)c1C(=O)NCCC(C)C`, the “activity change, negative = inhibition” value was -9.87% (inactive).
In the case of `CCn1nc(C(=O)Nc2nc(-c3ccccn3)cs2)c2ccccc2c1=O`, the Potency was 4.26 µM (active).
On the same count and under the same terms, next, `Cc1ccccc1C(=O)NC(=S)Nc1ccccc1N1CCCC1`: 13.5 µM (active); `Cc1ccccc1OCCn1cc(C(=S)N2CCN(C)CC2)c2ccccc21`: 16.9 µM (active).
Regarding `O=C(CSc1nc2ccccc2n1CCc1ccccc1)c1ccc(O)c(O)c1`, the Potency is 13.5 µM (active).
`COc1cc(CNC(=O)Nc2nc(C(N)c3ccccc3)cs2)cc(OC)c1OC` (stereo not given): the Potency is 19 µM (active).
For the compound `Cc1cc(C)c(OCCCCN(C)Cc2ccccc2)c(C)c1`, the “activity change, negative = inhibition” value was 22.9% (inactive).
As to `O=C(O)c1c(Br)c(Br)c(Br)c(Br)c1C1c2ccc(O)cc2Oc2cc(O)ccc21`, the Potency was 1.35 µM (active).
For `O=C(CSc1ccc2nnc(-c3ccccn3)n2n1)Nc1ccccc1`, the Potency is 16.9 µM (active).
For the compound `COc1ccc(C(CCNCc2ccc(N(C)C)cc2)C(C)C)cc1` (stereo not given), the Potency was 8.49 µM (active).
With `CCN(CC)S(=O)(=O)c1cc(OC)ccc1N=Nc1ccc(O)c2ncccc12`, the Potency was 1.35 µM (active).
On the same count and under the same terms, next, `COc1ccc(OC)c(Nc2nc(-c3sc(N)nc3C)cs2)c1`: 8.49 µM (active).
Same read-out and setting: in the case of `O=C(OCC(=O)c1ccc(Cl)cc1Cl)c1ccccn1` it was 19 µM (active).
On the same count and under the same terms, next, `CCN(Cc1cccc(S(=O)(=O)O)c1)c1ccc(C(=C2C=CC(=[N+](CC)Cc3cccc(S(=O)(=O)O)c3)C=C2)c2ccc(O)cc2S(=O)(=O)O)cc1`: 6.01 µM (active).
In the case of `COc1ccc(-c2cc(C3CCNCC3)[nH]n2)cc1`, the “activity change, negative = inhibition” value is -8.52% (inactive).
Still for that read-out and setting: next, `COc1ccc(S(=O)(=O)N2CCN(C(=O)c3cc4c(s3)CCC4)CC2)cc1`: -25.3% (inactive); `COc1cc(/C=C2\SC(=S)N(CCC(=O)Nc3cccc(O)c3)C2=O)cc(OC)c1OC`: -18.9% (inactive).
`CSc1cccc(NC(=O)CCCOc2cc(=O)n(C)c3ccccc23)c1`: the “activity change, negative = inhibition” value was -27.4% (inactive).
Turning to `Cc1ccc(NC(=O)c2cc3c(CO)cnc(C)c3oc2=Nc2cccc(C(N)=O)c2)cc1`, the “activity change, negative = inhibition” value is -28.9% (inactive).
Regarding `COc1ccc(N=C2SC(C(=O)N3CCN(c4ccc([N+](=O)[O-])cc4)CC3)CC(=O)N2C)cc1` (stereo not given), the “activity change, negative = inhibition” value was -14.5% (inactive).
As to `Cc1cc2oc(C(=O)N(Cc3ccc(N(C)C)cc3)CC3CCCO3)c(C)c2cc1C` (stereo not given), the Potency was 8.49 µM (active).
On the same count and under the same terms, next, `CC(=O)Nc1ccc(S(=O)(=O)NC2=C(N3CCN(Cc4ccccc4)CC3)C(=O)c3ccccc3C2=O)cc1`: 19 µM (active).
Regarding `COc1ccc(NC(=O)c2[nH]c(C)c(C(C)=O)c2C)cc1Cl`, the “activity change, negative = inhibition” value was -25.3% (inactive).
Still for that read-out and setting: in the case of `CCC(=O)Nc1ccc(-c2nnc(SCc3ccccc3)n2C)cc1` it was -7.17% (inactive).
`COC(=O)c1ccc(OC(=O)c2cccs2)cc1`: the Potency was 10.7 µM (active).
Take `C=C(C)COc1ccc(-c2nc(N)nc(C)c2-c2ccc(OC)cc2)c(O)c1`: the Potency is 7.57 µM (active).
Consider `O=C(NN=C1CCCC1)c1[nH]c2ccc(Br)cc2c1-c1ccccc1`, for which the “activity change, negative = inhibition” value is -27.5% (inactive).
In the case of `COC(=O)c1ccc(CSc2ccc3nnc(-c4ccccn4)n3n2)o1`, the Potency was 16.9 µM (active).
Consider `CC(=O)c1ccc(NS(=O)(=O)c2cccc(C(=O)Nc3ccccc3C(=O)O)c2)cc1`, for which the Potency was 15.1 µM (active).
For `COc1ccc(NC(=O)c2cc(-c3ccco3)nc3ccccc23)cn1`, the “activity change, negative = inhibition” value was -26.4% (inactive).
As for `O=C(CCN1C(=O)/C(=C\C=C\c2ccccc2)SC1=S)Nc1ccc(C(=O)O)cc1`, the “activity change, negative = inhibition” value was -25.3% (inactive).
Regarding `COc1ccc2c(c1)-c1c(ssc1=S)C(C)(C)N2S(=O)(=O)c1ccc(C)cc1`, the Potency is 16.9 µM (active).
In the case of `O=C(NC1CCCC1)c1cc(=O)[nH]c2ccccc12`, the “activity change, negative = inhibition” value is 3.18% (inactive).
